Screens from PubChem.
Wnt bcat act – activates Wnt/beta-catenin signaling in a reporter cell assay; activator, plate reader; activation, % at 9.35 µM; actives 1.2% (n = 300,000); AID 743398; in the data active means activation above about 30%, passing the limit was not always enough; inconclusive means no clear call, values can overlap the other calls
esBAF inh – inhibitors of esBAF chromatin remodeling in mouse ES cells. Bmi1-luciferase knock-in reporter, 24 h; 100% = twice the neutral-well signal. reporter increase, % at 12.5 µM. actives 2% (n = 350,000); in the data active means activation above about 40%; inconclusive means no clear call, values can overlap the other calls;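 further: a rise in the Bmi1 reporter signal indicates esBAF inhibition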
Env fusion inh – inhibitors of HIV Env-mediated cell fusion; actives 1.1% (n = 360,000); HeLa-JRFL Env/CEM21 cell fusion, luciferase; inhibition, % at 12.3 µM; AID 651610;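 active means mean replicate inhibition score of at least 50 and every replicate individually at or above 50; inconclusive means only one of the two criteria met; inactive means mean below 50 and not all replicates reaching 50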
MITF act – activators of MITF-driven TRPM1 promoter activity in SK-MEL-5 cells. SK-MEL-5 TRPM1-promoter luciferase, 24 h; % of positive control, neutral wells = 0. activation, % at 12.5 µM. actives 0.75% (n = 300,000);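 active means mean activation of at least 80% with every replicate also reaching 80%; inconclusive means mean reaches 80% but some replicate falls short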
miR-122 sensor – inhibitors of miR-122 in Huh7 cells. Huh7 miR-122 Renilla luciferase sensor, 48 h; neutral wells = 0, positive control = 100. activation (reporter increase), % at 12.5 µM. actives 0.3% (n = 340,000). AID 602342;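 active means mean replicate activation score at least 90 and every replicate individually at or above 90; inconclusive means only one of the two criteria met; inactive means neither criterion met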;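 further: higher luciferase means less miR-122 activity so hits act as miR-122 inhibitors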
Hits are given with their value; - = inactive; ? = inconclusive; . = not tested or not shown; [ ] = another dose, or the depositor's remark. Sampled rows, rich in hits. Any-hit rate of the full collection: about 3.4%.

SMILES	Wnt bcat act	esBAF inh	Env fusion inh	MITF act	miR-122 sensor
Cc1ccc2nc(-c3ccc(NC(=S)NC(=O)CC(C)C)cc3)sc2c1	52	73	-	.	-
O=C(C[C@H]1C[C@H]2c3cc(NC(=O)NC4CCCC4)ccc3O[C@H]2[C@H](CO)O1)NCc1ccccc1F	.	-	-	.	-
OCc1cn(-c2ccccc2)nc1-c1cc2ccccc2o1	57	?	-	-	-
COc1ccc(S(=O)(=O)NC2CCCCC2)c(C)c1C	-	-	.	-	111.4
C[C@@H]1CN([C@@H](C)CO)C(=O)Cc2cc(NC(=O)Nc3cccc4ccccc34)ccc2O[C@H]1CN(C)S(C)(=O)=O	.	-	-	.	-
Cc1cn([C@@H](CCCCNC(=O)OC(C)(C)C)C(=O)NCCCCCCCCCCC(=O)N2CCN(C(=O)OC(C)(C)C)CC2)nn1	.	-	.	-	-
Cc1noc(C)c1S(=O)(=O)N(C)C[C@H]1OCCCC[C@@H](C)Oc2ccc(NC(=O)Nc3ccccc3)cc2C(=O)N([C@@H](C)CO)C[C@@H]1C	.	-	-	.	-
O=C(CSc1nnc(-c2ccncc2)o1)Nc1cc(F)ccc1F	33	-	-	-	-
O=C(N[C@@H]1CC[C@H](CCNC(=O)C2CC2)O[C@@H]1CO)c1ccccn1	.	-	-	.	.
Cn1cc(CC(=O)Nc2cccc(C#N)c2)c2ccccc21	.	-	.	-	138
CCOc1ccc(-c2nnc(SCC(=O)N3CCCC3)o2)cc1	-	53	-	-	-
C[C@H](CO)N1C[C@H](C)[C@@H](CN(C)Cc2ccc(C(=O)Nc3ccccc3N)cc2)Oc2ccc(NS(=O)(=O)c3ccc(F)cc3)cc2CC1=O	.	-	-	.	-
Oc1ccc(-c2cc(-c3ccc(O)cc3)nc(-c3ccccc3)n2)cc1	-	-	-	-	-
CCCc1cc(C(=O)NC2CCCCC2)no1	33.2	42.8	-	-	-
C[C@@H]1CN([C@H](C)CO)C(=O)Cc2cc(NC(=O)Cc3ccccc3)ccc2O[C@@H]1CN(C)Cc1ccc(Oc2ccccc2)cc1	.	-	-	.	-
Cc1ccc(C)n1-c1ccc(C(=O)Nc2ccccc2)cc1	102	.	-	-	.
O=C(Nc1ccc(N2CCCCC2)c(Cl)c1)c1cccnc1	-	49	-	-	-
C[C@H]1CN([C@@H](C)CO)C(=O)Cc2cc(NC(=O)Cc3ccccc3)ccc2O[C@@H]1CN(C)S(=O)(=O)c1cccs1	.	-	-	.	-
Cc1ccc(C(=O)Nc2cccnc2)cc1Cl	-	55	-	.	-
C[C@@H]1CCCCO[C@H](CN(C)Cc2ccc(C(=O)O)cc2)[C@@H](C)CN([C@@H](C)CO)C(=O)c2cc(NC(=O)NC3CCCCC3)ccc2O1	.	-	-	.	-
C[C@@H]1CCCCO[C@H](CN(C)Cc2ccc(C(F)(F)F)cc2)[C@H](C)CN([C@H](C)CO)C(=O)c2cc(NC(=O)c3ccccc3)ccc2O1	.	-	89.7[16.7 µM]	.	-
C[C@@H]1CCCCO[C@@H](CN(C)Cc2ccc(C(F)(F)F)cc2)[C@H](C)CN([C@H](C)CO)C(=O)c2cc(NC(=O)c3ccccc3)ccc2O1	.	-	78.6[16.7 µM]	.	-
C[C@H](CO)N1C[C@H](C)[C@H](CN(C)S(C)(=O)=O)Oc2ccc(NC(=O)CCC(F)(F)F)cc2CC1=O	.	-	-	.	-
Cc1noc(C)c1NC(=O)N[C@@H]1CC[C@@H](CCNC(=O)C2CCC2)O[C@H]1CO	.	-	-	.	.
COc1ccc(NC(=O)c2onc(C)c2Cl)cc1	-	45.9	-	-	-
SMILES	Wnt bcat act	esBAF inh	Env fusion inh	MITF act	miR-122 sensor
CCC(C)c1ccc(NC(=O)c2cccnc2)cc1 (configuration not stated)	.	50	-	89	-
C[C@H]1CCCCO[C@@H](CN(C)Cc2ccc(C(F)(F)F)cc2)[C@@H](C)CN([C@@H](C)CO)C(=O)c2cc(NC(=O)Nc3ccc(F)cc3)ccc2O1	.	-	87[16.7 µM]	.	-
COc1ccc(C(=O)O/N=C(\N)c2ccccn2)cc1	-	-	69.6	-	-
O=c1c2c(nc3cc(-c4ccc(Br)cc4)[nH]n13)CCCC2	-	-	-	109.4	-
C[C@H](NC(=O)[C@H]1[C@H](CO)[C@H]2Cn3c(ccc(C4=CCCC4)c3=O)[C@H]2N1C)c1ccccc1	.	-	.	.	-
Cc1ccc(S(=O)(=O)Nc2ccc3c(c2)C(=O)N([C@@H](C)CO)C[C@@H](C)[C@@H](CN(C)S(C)(=O)=O)OCCCC[C@@H](C)O3)cc1	.	-	-	.	-
CC(C)(C)C(=O)NC(=S)Nc1ccc(Cl)c(C(=O)O)c1	-	.	-	-	.
C[C@H](CO)N1C[C@H](C)[C@H](CN(C)Cc2ccc(C(=O)Nc3ccccc3N)cc2)Oc2ccc(NS(=O)(=O)c3ccc(F)cc3)cc2CC1=O	.	-	-	.	162[16.7 µM]
CC(=O)Nc1ccc2c(c1)C(=O)N(C)[C@@H]1CC[C@H](CC(=O)NCc3ccccc3)O[C@@H]1CO2	.	-	-	.	-
NC(=O)N/N=C(/CCCCCC/C(=N\NC(N)=O)c1ccccc1)c1ccccc1	37	.	-	.	-
CC(=O)N(C)C[C@H]1Oc2cc(C#Cc3ccccn3)ccc2S(=O)(=O)N([C@@H](C)CO)C[C@H]1C	.	-	-	.	-
